Among the test systems are NCI-H23 lung; NCI-H226 lung; NCI-H322M lung; HOP-62 NSCLC; NCI-H460 lung; HOP-92 NSCLC; NCI-H522 lung; A549/ATCC NSCLC; 786-0 renal; COLO 205 colon; DU-145 prostate; MALME-3M melanoma; MDA-MB-231 breast; RXF 393 renal; SF-268 CNS; SF-295 CNS; SF-539 CNS; UACC-257 melanoma; M14 melanoma; K-562 leukemia.
What all share (assay): NCI-60 one-dose screen, 48 h (100 = growth as untreated, 0 = no growth, -100 = all killed)
What all share (details): 10 µM unless noted

The panel holds about 83,000 compounds, 20% with a hit somewhere; the sample as a whole holds those more often.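 Testing used 96-well plates and a 48-hour single-concentration exposure. Example: -40 means 40% of the starting cells died.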 Unmarked numbers belong to inactive results. Calls of active or inactive are those of the source. Rule for the calls: active = growth percent below 10; inactive = the rest.

Take `FC(F)(F)c1cn(CCN2CCOCC2)c2ncnc(Cl)c12`: the growth in the assay on NCI-H23 lung was 66.1%; in the assay on NCI-H226 lung, 101%; with NCI-H322M lung it was 87.4%; in the assay with HOP-62 NSCLC, 55.9%; in the assay with NCI-H460 lung, 84.3%; in the assay on HOP-92 NSCLC, -62.3% (active). In addition, the growth in the assay with NCI-H522 lung is 20.5%; in the assay on A549/ATCC NSCLC, 94.5%; with 786-0 renal, 113%; in the assay with COLO 205 colon, 76.5%; with DU-145 prostate it was 57.8%; with MALME-3M melanoma, 111%. Also, the growth in the assay with MDA-MB-231 breast was 63.8%; in the assay on RXF 393 renal, 82.9%; in the assay on SF-268 CNS, 67.5%; in the assay with SF-295 CNS, 96.5%; in the assay with SF-539 CNS, 87%; in the assay with UACC-257 melanoma, 84%. For the same molecule, in the assay with M14 melanoma, the growth was 38%.

Consider `Nc1ncnc2c1ncn2C1OC(COC(c2ccccc2)(c2ccccc2)c2ccccc2)C(O)C1O` (configuration not stated), for which the growth in the assay with NCI-H23 lung was 89.8%; in the assay on NCI-H226 lung it was 92.1%; in the assay on NCI-H322M lung, 96.5%; in the assay on HOP-62 NSCLC it was 95.2%; with NCI-H460 lung, 25.9%; in the assay on HOP-92 NSCLC it was 86.6%. The growth in the assay on NCI-H522 lung is 97.4%; in the assay on A549/ATCC NSCLC, 94.3%; in the assay with 786-0 renal, 99.1%; with COLO 205 colon it was 99.4%; with DU-145 prostate, 73%; in the assay with K-562 leukemia, 82.3%. For the same molecule, the growth in the assay on MALME-3M melanoma was 95.5%; in the assay with MDA-MB-231 breast it was 84.5%; in the assay with SF-268 CNS, 100%; with SF-295 CNS, 48.1%; with SF-539 CNS, 103%; with UACC-257 melanoma it was 108%. The growth in the assay on M14 melanoma is 101%.

As for `O=C(NC(=S)Nc1ccc(Cl)cc1)c1ccccc1`, the growth in the assay on NCI-H23 lung was 98.4%; in the assay on NCI-H226 lung, 108%; in the assay with NCI-H322M lung, 107%; in the assay with HOP-62 NSCLC it was 96.6%; with NCI-H460 lung, 105%; with HOP-92 NSCLC, 85.8%. Moreover, the growth with NCI-H522 lung is 53%; in the assay with A549/ATCC NSCLC, 85.1%; with 786-0 renal, 90.9%; with COLO 205 colon, 132%; in the assay with DU-145 prostate it was 103%; in the assay with K-562 leukemia it was 73.2%. Moreover, the growth in the assay with MALME-3M melanoma is 112%; in the assay on MDA-MB-231 breast it was 96.3%; in the assay on SF-268 CNS it was 114%; in the assay with SF-295 CNS it was 85.5%; in the assay with SF-539 CNS, 103%; in the assay with UACC-257 melanoma it was 97%. In addition, the growth with M14 melanoma is 100%.

Turning to `COc1cc(/C=C/C(=O)N2CCC=CC2=O)cc(OC)c1OC`, the growth was 62.3% in the assay with NCI-H23 lung; 109% in the assay on NCI-H226 lung; 84.3% in the assay with NCI-H322M lung; 82.8% in the assay with HOP-62 NSCLC; 76% in the assay with NCI-H460 lung; 28.9% in the assay on HOP-92 NSCLC. In addition, the growth in the assay with NCI-H522 lung was -68.2% (active); in the assay on A549/ATCC NSCLC, 72.3%; in the assay with 786-0 renal, 29.5%; in the assay with COLO 205 colon, 5.08% (active); in the assay on DU-145 prostate, 43.5%; with MALME-3M melanoma, 10.5%. The growth was 45.9% with MDA-MB-231 breast; 9.03% (active) in the assay with RXF 393 renal; 85.1% in the assay with SF-268 CNS; 94.1% in the assay with SF-295 CNS; 29.6% in the assay on SF-539 CNS; 66.4% in the assay with UACC-257 melanoma. The growth in the assay on M14 melanoma was 55.7%.

For the molecule `C=C1C(=O)O[C@H]2[C@H]1CC/C(COC(=O)c1ccc(Cl)nc1)=C\CC[C@@]1(C)O[C@@H]21`, the growth in the assay on NCI-H23 lung is 47.5%; in the assay with NCI-H226 lung, -9.06% (active); in the assay on NCI-H322M lung, 68.4%; with HOP-62 NSCLC, 57.1%; in the assay on NCI-H460 lung, 56.1%; in the assay with HOP-92 NSCLC, -40.1% (active). The growth was -83.7% (active) with NCI-H522 lung; 39.7% in the assay with A549/ATCC NSCLC; 9.88% (active) with 786-0 renal; -73.3% (active) in the assay on COLO 205 colon; 12.4% in the assay with DU-145 prostate; -51% (active) in the assay on MALME-3M melanoma. In addition, the growth was -2.63% (active) with MDA-MB-231 breast; -73.1% (active) with RXF 393 renal; 56.9% with SF-268 CNS; 74.9% in the assay with SF-295 CNS; -34.5% (active) in the assay on SF-539 CNS; 34.4% with UACC-257 melanoma. Also, the growth in the assay with M14 melanoma is 9.23% (active).

`O=[N+]([O-])c1ccc(NS(=O)(=O)c2ccccc2)c2ccccc12`: the growth with NCI-H23 lung is 34.3%; in the assay on NCI-H226 lung, 59.4%; with NCI-H322M lung it was 71.9%; in the assay with HOP-62 NSCLC, 50.6%; in the assay on NCI-H460 lung, 38.2%; with HOP-92 NSCLC it was 1.99% (active). Moreover, the growth with NCI-H522 lung was 18.2%; with A549/ATCC NSCLC, 57.1%; in the assay with 786-0 renal, 51.5%; in the assay with COLO 205 colon, 59.1%; in the assay with DU-145 prostate it was 62.4%; in the assay on MALME-3M melanoma it was 18.8%. Besides, the growth is 70.1% in the assay on MDA-MB-231 breast; 41.6% with RXF 393 renal; 42.3% in the assay with SF-268 CNS; 43% with SF-295 CNS; 45.1% in the assay with SF-539 CNS; 16.3% with UACC-257 melanoma. In addition, the growth with M14 melanoma was 41%.

Take `Clc1ccc(CN2COc3c(ccc4cccnc34)C2)cc1Cl`: the growth with NCI-H23 lung was 13.5%; with NCI-H226 lung it was -11.5% (active); in the assay on NCI-H322M lung it was 12.3%; in the assay with HOP-62 NSCLC, -2.68% (active); in the assay with NCI-H460 lung, -26.2% (active); in the assay on HOP-92 NSCLC it was -9.87% (active). The growth in the assay with NCI-H522 lung is -56.7% (active); in the assay with A549/ATCC NSCLC, -4.93% (active); in the assay on 786-0 renal, -63.3% (active); in the assay on COLO 205 colon, 12%; in the assay with DU-145 prostate it was 6.34% (active); in the assay on K-562 leukemia it was -34.2% (active). Besides, the growth is -11.3% (active) in the assay on MALME-3M melanoma; 19.7% in the assay with MDA-MB-231 breast; -3.19% (active) in the assay with SF-268 CNS; -18.6% (active) with SF-295 CNS; -36.7% (active) in the assay on SF-539 CNS; -35.1% (active) with UACC-257 melanoma. Also, in the assay with M14 melanoma, the growth is -3.94% (active).

On to `CCn1cc(/C=C2\Oc3cc(OCC#N)ccc3C2=O)c2cc(OC)ccc21`, for which the growth is 41.6% in the assay on NCI-H23 lung; 86.4% in the assay on NCI-H226 lung; 49.3% in the assay on NCI-H322M lung; 36.6% with HOP-62 NSCLC; 8.51% (active) in the assay on NCI-H460 lung; 71.2% with HOP-92 NSCLC. In addition, the growth in the assay with NCI-H522 lung was 56.7%; in the assay with A549/ATCC NSCLC, 41.1%; with 786-0 renal, 38.3%; in the assay with COLO 205 colon, 8.22% (active); in the assay with DU-145 prostate, 20.4%; in the assay with MALME-3M melanoma, 93.4%. The growth in the assay with MDA-MB-231 breast was 45.2%; in the assay on RXF 393 renal it was -11.3% (active); in the assay on SF-268 CNS it was 55.9%; with SF-295 CNS, 16.7%; in the assay on SF-539 CNS, 3.56% (active); in the assay with UACC-257 melanoma it was 65.1%. Further, in the assay with M14 melanoma, the growth is 22.8%.

For the origin of these results see PubChem BioAssay (NCI).
